Data as given in PubChem BioAssay AID1159580 (chemical genetic matrix, 2015).
In all, about 5,500 compounds went through this assay and about 2,000 (36%) were called active. Inconclusive results (about 18%) are left out. Rule as the data show it: active = normalized growth mostly below about 0.91 (no sharp cut-off); inconclusive = no clear call, values can overlap the other calls; inactive = mostly above about 0.92. The list shows a part of the results.

Assay: chemical genetic growth profiling, strain panel (AID 1159580);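 also: tested at 20 µM; growth read once vehicle control cultures reached saturation at 30 °C; 1 = growth at the plate median or of vehicle wells; lower values mean less growth of the strain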
Details: growth OD

Measured: normalized growth

COc1cc(NS(=O)(=O)c2ccc(N)cc2)ncn1
inactive: S. cerevisiae deletion strains, locus YJR075W, strain HOC1, hits give low values 0.984 | S. cerevisiae deletion strains, locus YKL009W, strain mrt4, hits give low values 0.982 | S. cerevisiae deletion strains, locus YKL068W, hits give low values 0.986 | S. cerevisiae deletion strains, locus YKL085W, strain MDH1 (second series), hits give low values 0.991 | S. cerevisiae deletion strains, locus YKL085W, strain MDH1, hits give low values 0.991 | S. cerevisiae deletion strains, locus YKL160W, strain elf1, hits give low values 0.98 | S. cerevisiae deletion strains, locus YKL190W, strain CNB1, hits give low values 0.978 | S. cerevisiae deletion strains, locus YKR001C, strain vps1, hits give low values 0.986 | S. cerevisiae deletion strains, locus YKR026C, strain gcn3, hits give low values 0.968 | S. cerevisiae deletion strains, locus YKR091W, strain srl3, hits give low values 0.99 | S. cerevisiae deletion strains, locus YLL001W, strain dnm1, hits give low values 0.974 | S. cerevisiae deletion strains, locus YLL026W, hits give low values 0.985 | S. cerevisiae deletion strains, locus YLL041C, strain sdh2, hits give low values 0.982 | S. cerevisiae deletion strains, locus YLR027C, strain aat2, hits give low values 0.988 | S. cerevisiae deletion strains, locus YLR039C, strain RIC1, hits give low values 1.02 | S. cerevisiae deletion strains, locus YLR058C, strain SHM2, hits give low values 0.972 | S. cerevisiae deletion strains, locus YLR102C, strain apc9, hits give low values 0.986 | S. cerevisiae deletion strains, locus YLR113W, strain HOG1, hits give low values 0.949 | S. cerevisiae deletion strains, locus YLR221C, strain rsa3, hits give low values 0.985 | S. cerevisiae deletion strains, locus YLR258W, strain gsy2, hits give low values 0.979 | S. cerevisiae deletion strains, locus YLR262C, strain YPT6 (second series), hits give low values 0.985 | S. cerevisiae deletion strains, locus YLR262C, strain YPT6, hits give low values 1.02 | S. cerevisiae deletion strains, locus YLR268W, strain sec22, hits give low values 0.948 | S. cerevisiae deletion strains, locus YLR320W, strain mms22, hits give low values 0.979 | S. cerevisiae deletion strains, locus YLR330W, strain CHS5, hits give low values 0.998 | S. cerevisiae deletion strains, locus YLR342W, strain FKS1 (second series), hits give low values 1.04 | S. cerevisiae deletion strains, locus YLR342W, strain FKS1, hits give low values 1.02 | S. cerevisiae deletion strains, locus YLR357W, strain rsc2, hits give low values 0.93 | S. cerevisiae deletion strains, locus YLR370C, strain arc18, hits give low values 0.979 | S. cerevisiae deletion strains, locus YLR371W, strain rom2, hits give low values 0.992 | S. cerevisiae deletion strains, locus YLR384C, strain iki3, hits give low values 0.974 | S. cerevisiae deletion strains, locus YLR418C, strain cdc73, hits give low values 0.983 | S. cerevisiae deletion strains, locus YML016C, strain PPZ1, hits give low values 0.992 | S. cerevisiae deletion strains, locus YML032C, strain rad52, hits give low values 0.991 | S. cerevisiae deletion strains, locus YML120C, strain ndi1, hits give low values 1.01 | S. cerevisiae deletion strains, locus YML124C, strain tub3, hits give low values 0.988 | S. cerevisiae deletion strains, locus YMR058W, strain fet3, hits give low values 0.993 | S. cerevisiae deletion strains, locus YMR078C, strain ctf18, hits give low values 0.981 | S. cerevisiae deletion strains, locus YMR125W, strain sto1, hits give low values 0.963 | S. cerevisiae deletion strains, locus YMR129W, hits give low values 0.996 | S. cerevisiae deletion strains, locus YMR205C, strain PFK2, hits give low values 0.992 | S. cerevisiae deletion strains, locus YMR223W, strain ubp8, hits give low values 0.981 | S. cerevisiae deletion strains, locus YMR231W, strain pep5, hits give low values 0.975 | S. cerevisiae deletion strains, locus YMR263W, strain SAP30, hits give low values 0.982 | S. cerevisiae deletion strains, locus YMR307W, strain GAS1, hits give low values 1.1 | S. cerevisiae deletion strains, locus YNL067W, strain RPL9B, hits give low values 0.981 | S. cerevisiae deletion strains, locus YNL071W, strain lat1, hits give low values 0.969 | S. cerevisiae deletion strains, locus YNL153C, strain GIM3, hits give low values 0.965 | S. cerevisiae deletion strains, locus YNL183C, strain NPR1, hits give low values 0.933 | S. cerevisiae deletion strains, locus YNL209W, strain ssb2, hits give low values 0.975 | S. cerevisiae deletion strains, locus YNL233W, strain BNI4, hits give low values 0.987 | S. cerevisiae deletion strains, locus YNL248C, strain rpa49, hits give low values 0.931 | S. cerevisiae deletion strains, locus YNL250W, strain rad50, hits give low values 0.979 | S. cerevisiae deletion strains, locus YNL271C, strain bni1, hits give low values 0.992 | S. cerevisiae deletion strains, locus YNL298W, strain CLA4, hits give low values 0.983 | S. cerevisiae deletion strains, locus YNL307C, strain MCK1, hits give low values 0.979 | S. cerevisiae deletion strains, locus YNL322C, strain KRE1 (second series), hits give low values 0.955 | S. cerevisiae deletion strains, locus YNL322C, strain KRE1, hits give low values 0.991 | S. cerevisiae deletion strains, locus YNR049C, strain mso1, hits give low values 0.979 | S. cerevisiae deletion strains, locus YNR052C, strain pop2, hits give low values 0.987 | S. cerevisiae deletion strains, locus YOL006C, strain TOP1, hits give low values 0.965 | S. cerevisiae deletion strains, locus YOL012C, strain htz1 1.08 | S. cerevisiae deletion strains, locus YOL147C, strain pex11, hits give low values 0.982 | S. cerevisiae deletion strains, locus YOR001W, strain rrp6, hits give low values 0.998 | S. cerevisiae deletion strains, locus YOR061W, strain CKA2, hits give low values 0.961 | S. cerevisiae deletion strains, locus YOR069W, strain VPS5, hits give low values 0.992 | S. cerevisiae deletion strains, locus YOR070C, strain gyp1, hits give low values 0.984 | S. cerevisiae deletion strains, locus YOR080W, strain dia2, hits give low values 0.977 | S. cerevisiae deletion strains, locus YOR083W, strain WHI5, hits give low values 0.989 | S. cerevisiae deletion strains, locus YOR106W, strain vam3, hits give low values 0.981 | S. cerevisiae deletion strains, locus YOR136W, strain idh2, hits give low values 0.981 | S. cerevisiae deletion strains, locus YOR144C, strain elg1, hits give low values 0.982 | S. cerevisiae deletion strains, locus YOR184W, strain ser1, hits give low values 0.989 | S. cerevisiae deletion strains, locus YOR231W, strain MKK1, hits give low values 0.97 | S. cerevisiae deletion strains, locus YOR265W, strain rbl2, hits give low values 0.991 | S. cerevisiae deletion strains, locus YOR270C, strain vph1, hits give low values 0.95 | S. cerevisiae deletion strains, locus YOR290C, strain snf2, hits give low values 0.976 | S. cerevisiae deletion strains, locus YOR316C, strain cot1, hits give low values 0.982 | S. cerevisiae deletion strains, locus YPL051W, strain arl3, hits give low values 0.981 | S. cerevisiae deletion strains, locus YPL055C, strain LGE1, hits give low values 0.92 | S. cerevisiae deletion strains, locus YPL078C, strain atp4, hits give low values 0.988 | S. cerevisiae deletion strains, locus YPL106C, strain sse1, hits give low values 0.969 | S. cerevisiae deletion strains, locus YPL240C, strain hsp82, hits give low values 0.997 | S. cerevisiae deletion strains, locus YPL256C, strain CLN2, hits give low values 0.974 | S. cerevisiae deletion strains, locus YPR119W, strain clb2, hits give low values 0.982 | S. cerevisiae deletion strains, locus YPR141C, strain kar3, hits give low values 0.97 | S. cerevisiae deletion strains, locus YPR163C, strain tif3, hits give low values 0.985 | S. cerevisiae deletion strains, locus YPR167C, strain met16, hits give low values 0.994 | S. cerevisiae deletion strains, strain wtn01, hits give low values 0.981 | S. cerevisiae strains, strain wild type, hits give low values 0.981
